Data from PubChem BioAssay (Tox21).
Several values for one entry are separate records, joined by “and”; a condition that tells them apart may be missing. Equal entries are not always repeated. Inconclusive results are not listed. Values without a mark were called inactive. Activity calls are given as the source filed them. Calls follow the shape of the dose curve; as a rule, active = well fitted cell-killing curve with a large enough effect in the repeat runs; inconclusive = weak or mixed curves, or effect the other way; inactive = no such curve, though single readings can be large or run the other way.

Experiment: Caspase-3/7 induction in CHO-K1 cells by small molecules, qHTS cell viability counter screen (AID 1346979); also: nearly all actives have a fitted effect of over 35% in size
Conditions: CellTiter-Fluor fluorescence, 17 h; series mostly up to 92.4 µM; activity change, negative = cytotoxicity: at the top concentration
Text: National Center for Advancing Translational Sciences [NCATS]
NIH Chemical Genomics Center [NCGC]
U.S. Environmental Protection Agency [EPA]
National Institutes of Environmental Health Sciences [NIEHS]
National Toxicology Program [NTP]
U.S. Food and Drug Administration [FDA]
Apoptosis is a process of programmed cell death and plays a central role in the development of multicellular organisms. It is a highly regulated process and induces cell death by activating caspases, which are the members of cysteine aspartic acid-specific protease (caspase) family. Caspases involved in apoptosis are classified by their mechanism of action as initiator caspases (caspase-2, -8, -9 and -10) and executioner caspases (caspase-3, -6, and -7). Inhibition of apoptosis results in number of cancers, autoimmune diseases, inflammatory diseases and viral infection. To identify small molecule compounds that induce apoptosis, a homogeneous, luminescent Caspase-Glo 3/7 assay was used. Wild type CHO-K1 cells were used to screen Tox21 libraries for identifying caspase-3/7 activity inducers. Also cytotoxicity of the compounds was tested in parallel by measuring the cell viability using CellTiter-Fluor assay system in the same wells.
Tox21 Assay Protocol Summary:
CHO-K1 cells were dispensed at 1,500 per well in 5uL of culture medium into white solid bottom 1536-well plates (Corning Life Sciences, Corning, NY) using a Multidrop Combi (Thermo Scientific, Waltham, MA) dispenser. The assay plates were incubated at 37 C and 5% CO2 for 5hr, and then 23nL of compounds dissolved in DMSO and positive control were transferred using a Pintool station (Wako, San Diego, CA). The assay plates were incubated at 37C and 5% CO2 for 17hr. For cytotoxicity read, after 16hr incubation at 37C, 1uL CellTiter-Fluor reagent (Promega Corporation, Madison, WI) was added to each well of the assay plates using Flying Reagent Dispenser (FRD, Aurora Discovery, San Diego, CA). After 1hr incubation at 37C and 5% CO2, the fluorescence signal was quantified using a ViewLux plate reader (PerkinElmer, Shelton, CT).
% is scaled to controls: 0 for no effect and ±100 for the full control effect; potency is read from the fitted curve at half-maximal effect.

| SMILES | Potency | activity change, negative = cytotoxicity |
| --- | --- | --- |
| CC(=O)N[C@@H](CS)C(=O)O | inactive | – |
| NCCCCCC(=O)O | – | 6.53% [at 42.5 µM] |
| CN1C(=O)c2ccc([N+](=O)[O-])cc2C1=O | – | 11.3% |
| CCN(CC)C(=O)Nc1ccc(OCC(O)CNC(C)(C)C)c(C(C)=O)c1 (stereo not given) | – | 5.03% [at 42.5 µM] |
| CCCNC(C)C(=O)Nc1ccccc1C (stereo not given) | – | 2.19% [at 42.5 µM] |
| CN(C)c1ccc2nc3ccc(=[N+](C)C)cc-3sc2c1 | 5.87 µM (active) and 24.3 µM (active) and 5.96 µM (active) | – |
| CC(C)CCCCCCc1ccc(O)cc1 | 44 µM (active) and 61.1 µM (active) | – |
| O=C(O)c1cc(Cl)cc(Cl)c1 | – | 9.96% |
| Cc1cc(C(C)(C)C)c(O)c(C(C)(C)C)c1 | inactive | – |
| CCC(=O)/C=C/C1C(C)=CCCC1(C)C (stereo not given) | inactive | – |
| O=C(O)CCc1ccccc1 | – | 11.2% |
| CC(C)CCOC(=O)c1ccc(N(C)C)cc1 | – | -2.62% [at 42.5 µM] |
| CCN1CCCC1CNC(=O)c1cc(S(=O)(=O)CC)c(N)cc1OC (stereo not given) | – | -0.713% [at 42.5 µM] |
| COc1nc(C)nc(Cl)c1NC1=NCCN1 | – | -0.291% [at 42.5 µM] |
| CC1COc2c(N3CCN(C)CC3)c(F)cc3c(=O)c(C(=O)O)cn1c23 (stereo not given) | – | -1.34% [at 42.5 µM] |
| CNC1(C)C2CCC(C2)C1(C)C (stereo not given) | – | 5.03% [at 42.5 µM] |
| COc1cc(C(=S)N2CCOCC2)ccc1O | – | 12.3% [at 42.5 µM] |
| CCCCOCCOC(=O)c1ccccc1C(=O)OCCOCCCC | – | -6.55% |
| Oc1c(Cl)cc(Cl)c(Cl)c1Cc1c(O)c(Cl)cc(Cl)c1Cl | 6.09 µM (active) and 15.4 µM (active) and 8.41 µM (active) | – |
| O=C1NCC2(CCN(CCc3ccccc3)CC2)O1 | – | -0.555% [at 42.5 µM] |

| SMILES | Potency | activity change, negative = cytotoxicity |
| --- | --- | --- |
| NNCCc1ccccc1 | – | 4.3% |
| NC(N)=NC(=O)Cc1c(Cl)cccc1Cl | – | -13.1% [at 42.5 µM] |
| c1ccc2c(c1)CCCC2C1=NCCN1 (stereo not given) | – | -0.829% [at 42.5 µM] |
| COc1ccc(CCN2CCC(Nc3nc4ccccc4n3Cc3ccc(F)cc3)CC2)cc1 | 7.86 µM (active) and 23.7 µM (active) | – |
| CCC(C)(Oc1ccc(C2(c3ccc(OC(C)(CC)C(=O)O)cc3)CCCCC2)cc1)C(=O)O (stereo not given) | – | 1.1% [at 42.5 µM] |
| Clc1ccc2c(c1)C(N1CCNCC1)=Nc1ccccc1O2 | – | -11.5% [at 42.5 µM] |
| Nc1nc(=S)c2[nH]cnc2[nH]1 | 5.31 µM (active) and 9.69 µM (active) and 3.76 µM (active) | – |
| CC(=O)Nc1ccc(C(=O)CCl)cc1 | 54.8 µM (active) and 17.2 µM (active) | – |
| O=C(OCc1ccccc1)c1ccc(O)cc1 | – | -3.09% [at 42.5 µM] |
| BrC1CCC(Br)C(Br)CCC(Br)C(Br)CCC1Br (stereo not given) | 48.4 µM (active) | – |
| CC(C(O)c1ccc(O)cc1)N1CCC(Cc2ccccc2)CC1 (stereo not given) | – | -0.358% [at 42.5 µM] |
| CNCCC(Oc1ccc(C(F)(F)F)cc1)c1ccccc1 (stereo not given) | 67.7 µM (active) and 29.8 µM (active) | – |
| CCCCCCCCCCCC[N+](C)(C)C | 68.4 µM (active) | – |
| CC(C)(C)c1ccccc1 | – | 9.15% |
| CC(C)(O)CCC(C)(C)O | – | 4.58% |
| NC(N)=Nc1nc(CSCC/C(N)=N/S(N)(=O)=O)cs1 | – | -10.3% [at 42.5 µM] |
| Nc1cc(S(=O)(=O)O)cc2cc(S(=O)(=O)O)cc(O)c12 | 43.1 µM (active) and 61.1 µM (active) | – |
| COc1ccc(Cc2cnc(N)nc2N)cc1OC | – | 12.6% [at 42.5 µM] |
| c1ccc2cc3c(ccc4ccccc43)cc2c1 | inactive | – |
| Oc1ccc(Cl)cc1Cc1cc(Cl)ccc1O | 44.1 µM (active) and 38.6 µM (active) and 29.8 µM (active) | – |
